For 40 compounds, Potency and outcome results are on record in PubChem BioAssay (Tox21).

The structures appear in SMILES notation. Inconclusive results are not listed. Activity calls are given as the source filed them. Unless noted, the call rests on the fitted dose curve; in most records, active means well fitted curve in the direction sought with a large enough effect in the repeat runs; inconclusive means weak or mixed curves; inactive means no such curve, though single readings can be large; an effect the other way counts as inactive or inconclusive.

Assay [1] in a line: qHTS assay to identify small molecule antagonists of the estrogen related receptor (ERR) signaling pathway (AID 1224819; further: nearly all actives have a fitted effect of over 50% in size; further: potency means the concentration at half of the fitted maximal effect). In a few lines: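 ERR reporter cell line (NTP) plated at 2,000 cells/well, settled 6 h at 37C/5% CO2, then exposed to LOPAC compounds for 18 h at 37C. One-Glo luciferase luminescence read after 30 min at room temperature.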
For orientation: qHTS replaces the single test concentration by a dilution series.

Assay [2] can be described thus: qHTS assay to identify small molecule agonists of the estrogen related receptor (ERR) signaling pathway (AID 1224820). In a few lines:
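Cells: ERR line from NTP, 2,000/well. Pre-incubation 6 h, 37 C/5% CO2. Compound (DMSO) pin transfer, 18 h 37 C. One-Glo, 30 min RT, luminescence.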

Assay [3] has as its system estrogen-related receptor alpha (ERRalpha) with PGC-1alpha coactivator, human. As to the kind of experiment: qHTS assay to identify small molecule antagonists of the estrogen related receptor signaling pathway with the pleiotropic PPARgamma coactivator (PGC) (AID 1224821; calls by dose curve; further: nearly all actives have a fitted effect of over 50% in size; further: potency means the concentration at half of the fitted maximal effect). In a few lines:
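Luminescent read-out (One-Glo, 30 min at room temperature) following 18 h treatment of PGC/ERR cells at 37 C with compounds delivered in DMSO. Cells had settled 6 h at 37 C/5% CO2 before dosing.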

Assay [4] in a line: qHTS assay to identify small molecule antagonists of the retinoid acid receptor (RAR) signaling pathway - cell viability counter screen (AID 1159551). Further: nearly all actives have a fitted effect of over 35% in size. In a few lines: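 C3RL4 RARE-luciferase cells, 1,000/well, incubated overnight, then dosed with compound plus 1 uM retinol (final). After 6 hr at 37 C, viability read by CellTiter-Glo ATP luminescence following 30 min at room temperature.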

The nature of assay [5]: qHTS assay to identify small molecule antagonists of the retinoic acid receptor (RAR) signaling pathway (AID 1159552; further: nearly all actives have a fitted effect of over 50% in size; further: potency means the concentration at half of the fitted maximal effect). In a few lines:
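Cells of the C3RL4 line were seeded, incubated overnight, then dosed with compounds in DMSO followed immediately by retinol (1 uM final). Six hours later luciferase detection reagent went in; signal was measured after 30 min at RT.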

A short description of assay [6]: qHTS assay to identify small molecule agonists of the retinoic acid receptor (RAR) signaling pathway (AID 1159553). Further: potency means the concentration at half of the fitted maximal effect. In a few lines:
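C3RL4 RARE-luciferase cells were seeded at 1,000/well and grown overnight at 37 C, then exposed to compounds for 6 hr at 37 C, 5% CO2. Luciferase reagent was added and luminescence was read after 30 min at room temperature.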

Assay [7] in a line: qHTS assay to identify small molecule agonists of the RXR signaling pathway - cell viability counter screen (AID 1159529). Further: nearly all actives have a fitted effect of over 50% in size. Further: potency means the concentration at half of the fitted maximal effect. In a few lines:
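HEK 293T RXRa-bla cells, 2% CS-FBS; 5 h settle; cpd 16 h 37 C, 5% CO2; CellTiter-Glo 30 min RT, luminescence. Tetraoctyl ammonium bromide as positive control.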

The nature of assay [8]: qHTS assay to identify small molecule antagonists of the estrogen related receptor (ERR) signaling pathway - cell viability counter screen (AID 1224818). Further: series mostly up to about 46 µM. In a few lines:
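ERR cells, 2,000 per well, compound added after 6 h and incubated 17.5 h at 37 C. Viability read by CellTiter-Fluor fluorescence after a further 30 min at 37 C.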

Assay [9] in a line: qHTS assay to identify small molecule antagonists of the estrogen related receptor signaling pathway with the pleiotropic PPARgamma coactivator (PGC) cell viability counter screen (AID 1224822; further: series mostly up to about 46 µM). In a few lines:
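PGC/ERR cells rested 6 h, then compound-treated 17.5 h at 37 C. CellTiter-Fluor added for 30 min at 37 C, viability measured by fluorescence intensity.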

For the compound `CC(CCc1ccc(O)cc1)NCCc1ccc(O)c(O)c1` (stereo not drawn), the Potency result in assay [1] and in assay [3] was “inactive” in each case. Also, the result in assay [2] was inactive.
For the compound `CCCCCCCCCCCC(=O)OCC(O)CO` (stereo not drawn), the Potency entry in [4], in assay [5] and in assay [6] was “inactive” in each case.
For the compound `O=C(Oc1ccccc1)c1ccc2ccccc2c1O`, the Potency entry in assay [4] and in assay [5] was “inactive” in each case. In addition, the Potency in assay [6] was 0.864 µM (active).
With `CC(C)C(O)C(C)(C)CO` (stereo not drawn), the Potency entry in assay [7] was “inactive”. Further, in assay [5], the Potency is 5.01 µM (active).
For `CN1CCCN(C(c2ccccc2)c2ccc(Cl)cc2)CC1` (stereo not drawn), the Potency result in assay [4] is “inactive”. In addition, the Potency in assay [5] is 23.7 µM (active).
Regarding `Nc1ccc(NC(=O)c2ccc(N)cc2)cc1`, the Potency result in assay [4] and in [5] was “inactive” throughout.
Regarding `CCCCCCCC/C=C\CCCCCCCC(=O)OCCO`, the Potency result in assay [4] and in [6] was “inactive” in each case.
For `SCCc1cnccn1`, the Potency result in [4] is “inactive”.
For `COc1cc(NCc2ccc3nc(N)nc(N)c3c2C)cc(OC)c1OC`, the Potency result in [4] and in assay [6] was “inactive” each time.
On to `Cc1ccccc1S(N)(=O)=O`, for which the Potency result in [4] and in assay [5] was “inactive” in each case.
Take `CC1C(C)(C)C2=C(C(=O)CCC2)C1(C)C` (stereo not drawn): the Potency entry in [4], in assay [5] and in assay [6] was “inactive” in each case.
In the case of `CC(C)c1ccc(C(=O)N=C(N)N)cc1S(C)(=O)=O`, the Potency entry in assay [4], in assay [5] and in assay [6] was “inactive” in each case.
Take `O=C(O)c1cccc(Oc2ccccc2)c1`: the Potency entry in assay [4] and in [5] was “inactive” in each case.
As for `CC(C)CC(O)CC(C)C`, the Potency entry in [4], in assay [5] and in [6] was “inactive” in each case.
Consider `Cc1cc([N+](=O)[O-])ccc1N`, for which the Potency entry in [4] and in assay [5] was “inactive” throughout.
As to `COc1ccc(-c2cc(=S)ss2)cc1`, the Potency result in assay [4] and in [5] was “inactive” each time. In addition, the Potency in [6] is 26.6 µM (active).
As to `CC(=O)c1ccc[nH]1`, the Potency entry in assay [4] and in assay [5] was “inactive” throughout.
With `O=C(/C=C/c1ccc([N+](=O)[O-])cc1)c1ccccc1`, the Potency result in [4] and in assay [5] was “inactive” throughout.
With `O[C@@H](CNC[C@H](O)[C@H]1CCc2cc(F)ccc2O1)[C@@H]1CCc2cc(F)ccc2O1`, the Potency is 19 µM (active) in [7] and 29.8 µM (active) in [5].
Take `COc1ccc(CCN(C)CCCN2CCc3cc(OC)c(OC)cc3CC2=O)cc1OC`: the Potency result in [4] and in [5] was “inactive” throughout.
For the compound `CCCCCCCCCCCCCC(=O)OCC(O)CO` (stereo not drawn), the Potency result in [4], in [5] and in [6] was “inactive” each time.
On to `COC(=O)C1=C(C)NC(C)=C(C(=O)OC(C)(C)CN(C)CCC(c2ccccc2)c2ccccc2)C1c1cccc([N+](=O)[O-])c1` (stereo not drawn), for which, in [4], the Potency entry was “inactive”. Further, the Potency in assay [1] was 19.6 µM (active); in [3], 13.9 µM (active). In assay [2], the outcome was inactive.
As for `CC(=O)OC(C)C[N+](C)(C)C` (stereo not drawn), the Potency result in assay [4], in [5], in assay [6], in assay [1] and in [3] was “inactive” each time. Besides, the compound was classed as inactive in assay [8], in assay [2] and in [9].
Consider `CN(C)CC/C=C1\c2ccccc2Sc2ccc(Cl)cc21`, for which the Potency in assay [5] was 29.8 µM (active).
In the case of `CCCCCc1ccco1`, the Potency entry in assay [4] is “inactive”.
For `C[C@@H]1[C@H](O)[C@@H](C)/C=C/C=C\C=C\C=C\C=C\C=C\C=C\[C@H](O[C@@H]2O[C@H](C)[C@@H](O)[C@H](N)[C@@H]2O)C[C@@H]2O[C@](O)(C[C@@H](O)C[C@@H](O)[C@H](O)CC[C@@H](O)C[C@@H](O)CC(=O)O[C@H]1C)C[C@H](O)[C@H]2C(=O)O` (stereo in doubt), the Potency result in assay [4] and in assay [5] was “inactive” each time.
Turning to `CCC(=O)OCc1ccc(OC)cc1`, the Potency result in [4], in assay [5] and in assay [6] was “inactive” throughout.
Take `CCCCC[C@H](O)/C=C/[C@H]1[C@H](O)CC(=O)[C@@H]1C/C=C\CCCC(=O)O`: the Potency result in assay [4] and in assay [6] was “inactive” in each case.
As to `CCCCCCC(CO)CCCC` (stereo not drawn), the Potency entry in assay [4] and in [5] was “inactive” each time.
Turning to `COc1ccc(/C=C/C(=O)c2ccc(OC)cc2OC)cc1`, the Potency entry in assay [4] and in assay [5] was “inactive” each time. For the same compound, in assay [6], the Potency was 29.8 µM (active).
For `CCCCCCCCCCCSCC(=O)O`, the Potency result in assay [4], in [5] and in [6] was “inactive” in each case.
Take `Oc1ccc2c(c1)Cc1ccccc1-2`: the Potency result in assay [4] and in assay [5] was “inactive” throughout.
With `CC/C=C\C/C=C\C/C=C\CCCCCCCC(=O)OCC`, the Potency entry in [4] and in [5] was “inactive” each time.
As for `Nc1cccc2c(N)cccc12`, the Potency entry in assay [4] and in assay [5] was “inactive” in each case. Moreover, in assay [6], the Potency was 19.3 µM (active). The outcome in assay [8] and in assay [9] was inactive.
As for `CCCc1nc2c(C)cc(-c3nc4ccccc4n3C)cc2n1Cc1ccc(-c2ccccc2C(=O)O)cc1`, the Potency result in [4], in assay [5] and in assay [6] was “inactive” each time.
With `CC(C)(O)c1coc(S(=O)(=O)NC(=O)Nc2c3c(cc4c2CCC4)CCC3)c1`, the Potency result in assay [4] and in [5] was “inactive” throughout.
On to `Nc1nc(-c2ccc([N+](=O)[O-])cc2)cs1`, for which the Potency result in assay [4] and in assay [5] was “inactive” each time.
Consider `CC[C@H]1OC(=O)[C@H](C)[C@@H](O[C@H]2C[C@@](C)(OC)[C@@H](O)[C@H](C)O2)[C@H](C)[C@@H](O[C@@H]2O[C@H](C)C[C@H](N(C)C)[C@H]2O)[C@](C)(O)C[C@@H](C)CN(C)[C@H](C)[C@@H](O)[C@]1(C)O`, for which the Potency entry in [4] and in assay [6] was “inactive” each time.
Take `CCCCCCCC(=O)Oc1c(Br)cc(C#N)cc1Br`: the Potency entry in assay [4] is “inactive”.
In the case of `O=[N+]([O-])C1(Br)COCOC1`, in assay [5], the Potency was 43.3 µM (active).
